Here are results for 25 molecules from the supplement of paper PMC10515830.

Where a name gives a salt, the structure may show the parent alone.

Common to all, as to conditions: 10 µM; exposure time 6 h
Experiment [1] has as its system Danio rerio larvae (5 dpf). Description: difference in excitability vs DMSO (percentage points); higher = more excitable than DMSO. The essentials:
(§1)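 Wild-type zebrafish larvae at 5 dpf were kept in 96-well plates and exposed for 6 h to 100 µL egg water holding library compound at a final concentration of 10 µM. From 3 h into exposure, the plates were held at 28.5 ℃ and photographed every 6 s through a 3-h programme of moving lines and 100 ms, 400Hz tones. Each behaviour was scored by Z-LaP Tracker, a DeepLabCut model, and averaged over 48 larvae per compound. Every value gives the compound mean minus the vehicle control mean, in percentage points.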

For experiment [2], the system named is Danio rerio larvae (5 dpf). Description: difference in startle response vs DMSO (percentage points); higher = stronger startle than DMSO. The essentials: as §1
Experiment [3] has as its system Danio rerio larvae (5 dpf). The experiment in a line: difference in activity during first hour vs DMSO (percentage points); higher = more activity than DMSO. Put shortly: as §1
The test system of experiment [4] is Danio rerio larvae (5 dpf). Description: difference in habituation to acoustic stimuli vs DMSO (percentage points); higher = more habituation than DMSO. The essentials:
as §1

Experiment [5] concerns Danio rerio larvae (5 dpf). The experiment in a line: difference in combined optomotor response to red, green and blue moving lines vs DMSO (percentage points); higher = stronger optomotor response than DMSO. The essentials: as §1

Consider `C#C[C@]1(O)CC[C@H]2[C@@H]3CCc4cc(O)ccc4[C@H]3CC[C@@]21C` [Ethynyl Estradiol], for which the difference in excitability in experiment [1] was determined as 3.58. Besides, the “difference in startle response” value in experiment [2] is -3.27. Also, in experiment [3], the “difference in activity during first hour” value is -24. Moreover, in experiment [4], the “difference in habituation to acoustic stimuli” value (shortened to “difference in habituation”) is -11. In addition, the difference in experiment [5] was -17.5.

In experiment [1], `C[C@@H]1C[C@H]2[C@@H]3CCC4=CC(=O)C=C[C@]4(C)[C@@]3(F)[C@@H](O)C[C@]2(C)[C@H]1C(=O)CO` [Desoximetasone] gave a difference in excitability of 2.03. Also, in experiment [2], the “difference in startle response” value came to 4.16. For the same molecule, the “difference in activity during first hour” value in experiment [3] is -4.98. Also, in experiment [4], the “difference in habituation” value came out at 2.48. The difference in experiment [5] is 0.705.

Take `Nc1nc2c(ncn2COCCO)c(=O)[nH]1` [Acyclovir]: in experiment [1], the difference in excitability worked out at 2.27. The “difference in startle response” value in experiment [2] amounted to 2.62. In addition, the “difference in activity during first hour” value in experiment [3] is -4.23. In addition, the “difference in habituation” value in experiment [4] was found to be 8.37. For the same molecule, the difference in experiment [5] was -2.63.

On to `Clc1ccc(CSC(Cn2ccnc2)c2ccc(Cl)cc2Cl)cc1` (stereo not given) [Sulconazole (nitrate)], for which the difference in excitability in experiment [1] came to 11.3. Also, the “difference in startle response” value in experiment [2] is -12.7. In experiment [3], the “difference in activity during first hour” value was -17.2. Besides, the “difference in habituation” value in experiment [4] was -12. Also, in experiment [5], the difference was -16.4.

For the molecule `Cc1cccc(Nc2ccncc2S(=O)(=O)NC(=O)NC(C)C)c1` [Torasemide], the difference in excitability in experiment [1] is 6.87. In addition, the “difference in startle response” value in experiment [2] was -10.7. Further, the “difference in activity during first hour” value in experiment [3] was 6.15. In addition, in experiment [4], the “difference in habituation” value was -5.49. Moreover, the difference in experiment [5] was -5.29.

The molecule `NCCCCCC(=O)O` [6-Aminocaproic Acid] displayed a difference in excitability in experiment [1] of 8.15. For the same molecule, in experiment [2], the “difference in startle response” value is -0.142. In experiment [3], the “difference in activity during first hour” value worked out at 5.22. Besides, the “difference in habituation” value in experiment [4] was determined as 0.269. In experiment [5], the difference turned out to be 3.43.

In experiment [1], `Cc1cc(NS(=O)(=O)c2ccc(N)cc2)no1` [Sulfamethoxazole] had a difference in excitability of 0.0564. The “difference in startle response” value in experiment [2] was found to be 4.25. Further, in experiment [3], the “difference in activity during first hour” value was determined as 9.59. Also, the “difference in habituation” value in experiment [4] was found to be 3.04. In experiment [5], the difference is 8.31.

For the molecule `C#CCC(Cc1cnc2nc(N)nc(N)c2n1)c1ccc(C(=O)N[C@@H](CCC(=O)O)C(=O)O)cc1` (stereo not given in full) [Pralatrexate], the difference in excitability in experiment [1] was 7.8. Besides, in experiment [2], the “difference in startle response” value is 7.47. Also, the “difference in activity during first hour” value in experiment [3] amounted to 0.4. In addition, in experiment [4], the “difference in habituation” value amounted to 4.28. Moreover, the difference in experiment [5] came out at 4.2.

`CC(C)(Oc1ccc(C(=O)c2ccc(Cl)cc2)cc1)C(=O)O` [Fenofibric Acid] registered a difference in excitability in experiment [1] of 2.08. For the same molecule, the “difference in startle response” value in experiment [2] came out at 4.69. Besides, in experiment [3], the “difference in activity during first hour” value turned out to be 11.8. Moreover, the “difference in habituation” value in experiment [4] came out at 0.387. For the same molecule, in experiment [5], the difference was determined as 6.16.

`N#Cc1ccc(C(c2ccc(C#N)cc2)n2cncn2)cc1` [Letrozole]: the difference in excitability in experiment [1] amounted to 4.92. Further, the “difference in startle response” value in experiment [2] is -5.86. In experiment [3], the “difference in activity during first hour” value is -6.93. For the same molecule, in experiment [4], the “difference in habituation” value was -3.28. In addition, the difference in experiment [5] came out at 0.376.

As to `CCCCCCCN(CC)CCCC(O)c1ccc(NS(C)(=O)=O)cc1` (racemic) [(±)-Ibutilide (hemifumarate)], the difference in excitability in experiment [1] was determined as 17.7. For the same molecule, in experiment [2], the “difference in startle response” value is 1.14. The “difference in activity during first hour” value in experiment [3] was -7.19. Further, the “difference in habituation” value in experiment [4] was found to be 6.3. For the same molecule, the difference in experiment [5] was -6.18.

As to `C=C1[C@H](CO)[C@@H](O)C[C@@H]1n1cnc2c(=O)[nH]c(N)nc21` [Entecavir (hydrate)], the difference in excitability in experiment [1] was -1.86. Moreover, the “difference in startle response” value in experiment [2] came out at 2.04. For the same molecule, the “difference in activity during first hour” value in experiment [3] was -1.96. In addition, the “difference in habituation” value in experiment [4] stood at 5.32. For the same molecule, the difference in experiment [5] came out at 0.96.

`CC(C)[C@H](N)C(=O)OCC(CO)OCn1cnc2c(=O)nc(N)[nH]c21` (stereo not given in full) [Valganciclovir (hydrochloride)]: the difference in excitability in experiment [1] is -0.104. Also, the “difference in startle response” value in experiment [2] is 2.52. The “difference in activity during first hour” value in experiment [3] was -5.18. In experiment [4], the “difference in habituation” value worked out at 1.35. Besides, the difference in experiment [5] came out at 3.33.

For `c1cc(CN2CCCNCCNCCCNCC2)ccc1CN1CCCNCCNCCCNCC1` [Plerixafor (hydrochloride hydrate)], the difference in excitability in experiment [1] is 11.6. The “difference in startle response” value in experiment [2] is -7.66. The “difference in activity during first hour” value in experiment [3] is -16. Moreover, in experiment [4], the “difference in habituation” value is -5.73. Further, in experiment [5], the difference is -15.1.

In turn, `CCC1(C)CC(=O)NC1=O` (stereo not given) [Ethosuximide] registered a difference in excitability in experiment [1] of 2.89. Besides, the “difference in startle response” value in experiment [2] is 4.52. Moreover, the “difference in activity during first hour” value in experiment [3] is -3.89. Besides, the “difference in habituation” value in experiment [4] was 4.09. In experiment [5], the difference came to 0.956.

`CN(C)C(=O)N[C@H]1CC[C@H](CCN2CCN(c3cccc(Cl)c3Cl)CC2)CC1` [Cariprazine (hydrochloride)] displayed a difference in excitability in experiment [1] of 11.3. Moreover, in experiment [2], the “difference in startle response” value was -2.66. In addition, in experiment [3], the “difference in activity during first hour” value was -2.12. Besides, the “difference in habituation” value in experiment [4] is -3.39. In addition, the difference in experiment [5] is -1.22.

With `Cc1cc(/C=C/C#N)cc(C)c1Nc1ccnc(Nc2ccc(C#N)cc2)n1` [Rilpivirine], the difference in excitability in experiment [1] came to 9.16. For the same molecule, the “difference in startle response” value in experiment [2] is -10.5. Moreover, the “difference in activity during first hour” value in experiment [3] was -18.2. The “difference in habituation” value in experiment [4] was -9.2. Besides, the difference in experiment [5] is -12.5.

As for `CN1C(C(=O)Nc2ccccn2)=C(O)c2ccccc2S1(=O)=O` [Piroxicam], the difference in excitability in experiment [1] is 12.1. In addition, in experiment [2], the “difference in startle response” value is 0.219. Moreover, in experiment [3], the “difference in activity during first hour” value stood at 4.07. Further, the “difference in habituation” value in experiment [4] is -1.73. Also, the difference in experiment [5] is -0.889.

`CO/N=C1\C[C@]2(C[C@@H]3C[C@@H](C/C=C(\C)C[C@@H](C)/C=C/C=C4\CO[C@@H]5[C@H](O)C(C)=C[C@@H](C(=O)O3)[C@]45O)O2)O[C@H](/C(C)=C/C(C)C)[C@H]1C` [Moxidectin] displayed a difference in excitability in experiment [1] of 8.4. In experiment [2], the “difference in startle response” value was -9.21. The “difference in activity during first hour” value in experiment [3] is -23. Besides, the “difference in habituation” value in experiment [4] is -11.5. For the same molecule, the difference in experiment [5] is -17.

Molecule `COc1cc2c(cc1Cc1cccc(Cl)c1F)c(=O)c(C(=O)O)cn2[C@H](CO)C(C)C` [Elvitegravir] registered a difference in excitability in experiment [1] of 4.89. In addition, the “difference in startle response” value in experiment [2] is -9.84. The “difference in activity during first hour” value in experiment [3] turned out to be 6.05. Moreover, the “difference in habituation” value in experiment [4] came out at 0.943. Also, the difference in experiment [5] is -4.56.

Molecule `CC(C)(C)NCC(O)c1ccc(O)c(CO)c1` (stereo not given) [Salbutamol (hydrochloride)] registered a difference in excitability in experiment [1] of 7.67. Further, the “difference in startle response” value in experiment [2] was -7.77. In experiment [3], the “difference in activity during first hour” value amounted to 15.5. In experiment [4], the “difference in habituation” value is -0.991. In addition, the difference in experiment [5] was 4.05.

Consider `COC(=O)[C@@H]1CC2=CC(=O)CC[C@]2(C)[C@@]23O[C@@H]2C[C@@]2(C)[C@@H](CC[C@@]24CCC(=O)O4)[C@H]13` [Eplerenone], for which the difference in excitability in experiment [1] was found to be 2.31. Moreover, in experiment [2], the “difference in startle response” value is -5.25. The “difference in activity during first hour” value in experiment [3] stood at 4.97. Besides, in experiment [4], the “difference in habituation” value was determined as 4.87. Moreover, in experiment [5], the difference turned out to be 4.83.

As to `CC(C)(C)NC(=O)[C@H]1CC[C@H]2[C@@H]3CC[C@H]4NC(=O)C=C[C@]4(C)[C@H]3CC[C@]12C` [Finasteride], the difference in excitability in experiment [1] was found to be 11.1. Also, the “difference in startle response” value in experiment [2] amounted to 3.35. Further, in experiment [3], the “difference in activity during first hour” value amounted to 10.8. Also, the “difference in habituation” value in experiment [4] is -0.24. Also, the difference in experiment [5] stood at 9.

Take `O=C(Nc1c(Cl)cncc1Cl)c1ccc(OC(F)F)c(OCC2CC2)c1` [Roflumilast]: in experiment [1], the difference in excitability was 18.7. The “difference in startle response” value in experiment [2] is -2.74. For the same molecule, the “difference in activity during first hour” value in experiment [3] was -14.9. Besides, the “difference in habituation” value in experiment [4] was -8.84. The difference in experiment [5] is -5.57.

For the molecule `C[C@H](CCC(=O)O)[C@H]1CC[C@H]2[C@@H]3CC[C@@H]4C[C@H](O)CC[C@]4(C)[C@H]3C[C@H](O)[C@]12C` [Deoxycholic Acid], the difference in excitability in experiment [1] was 13.1. Moreover, in experiment [2], the “difference in startle response” value is -0.179. Moreover, the “difference in activity during first hour” value in experiment [3] was 23.8. In experiment [4], the “difference in habituation” value was 3.17. Also, in experiment [5], the difference turned out to be 0.759.
